According to PubChem BioAssay (EPA / NIEHS):
Inconclusive results are not listed. Calls of active or inactive are those of the source. How the source made its calls, unless noted: active means hit-call score of the fitted dose curve at least 0.9, where 1 is the maximum; inconclusive means response in the unintended direction; inactive means score below 0.9. Where a SMILES comes first, the peptide text is derived from it. Bridges are numbered along the chain shown (N, C = ends). [ ]: non-standard residue; d: D form. The star is where a group is joined. Ileψ(thiazoline)Cys = CC[C@H](C)[C@H](N)C1=N[C@H](C(=O)*)CS1; dOrn = NCCC[C@@H](N)C(=O)O

Columns and labels:
[1] = TOX21_p53_BLA_p2_viability: Viability Assessment in the Tox21 HCT-116 p53 Agonism Beta-lactamase Assay, Phase 2 (AID 2283591);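 further: actives lower the ATP signal meaning cytotoxicity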
How it was run: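 Cytotoxicity readout: CellTiter-Glo ATP luminescence, 30 min at room temperature, after the beta-lactamase read. Cells were HCT116 exposed 16 h at 37C to compounds pin-transferred at 217-fold dilution from DMSO stocks.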

[2] = biological target: Cellular tumor antigen p53 (Homo sapiens) (UniProt P04637); assay: TOX21_p53_BLA_p2_ratio: Tox21 HCT-116 p53 Agonism Beta-lactamase Assay, Ratio, Phase 2 (AID 2283592)
Sequence of Cellular tumor antigen p53 (Homo sapiens) (P04637 whole entry, looked up): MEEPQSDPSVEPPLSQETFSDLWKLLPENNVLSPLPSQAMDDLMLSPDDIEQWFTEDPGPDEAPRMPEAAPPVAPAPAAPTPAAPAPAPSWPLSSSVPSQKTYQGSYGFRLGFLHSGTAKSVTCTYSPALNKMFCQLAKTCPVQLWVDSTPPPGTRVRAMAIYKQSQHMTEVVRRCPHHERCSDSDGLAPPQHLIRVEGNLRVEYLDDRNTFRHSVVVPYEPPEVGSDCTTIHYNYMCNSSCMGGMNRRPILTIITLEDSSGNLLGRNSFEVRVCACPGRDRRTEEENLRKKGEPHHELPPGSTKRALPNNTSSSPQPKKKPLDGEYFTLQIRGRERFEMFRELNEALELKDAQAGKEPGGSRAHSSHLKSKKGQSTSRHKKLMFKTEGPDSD
How it was run: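 Read-out is the blue/green (460/530 nm, 405 nm excitation) ratio after 2 h CCF4-AM loading, fitted as gain versus DMSO. Compounds, pinned at 217-fold dilution from DMSO stocks, stayed 16 h on HCT-116 beta-lactamase reporter cells seeded 5 h earlier.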

[3] = TOX21_p53_BLA_p3_viability: Viability Assessment in the Tox21 HCT-116 p53 Agonism Beta-lactamase Assay, Phase 3 (AID 2283593);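 further: cells exposed to compound for 16 h before reading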
How it was run: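 Cellular ATP was quantified by CellTiter-Glo luminescence, read after 30 min at room temperature. Beforehand, HCT116 cells (4000/well) received compound 5 h post-seeding, 217-fold diluted from DMSO, then incubated 16 h at 37C.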

[4] = biological target: Cellular tumor antigen p53 (Homo sapiens) (UniProt P04637); assay: TOX21_p53_BLA_p3_ratio: Tox21 HCT-116 p53 Agonism Beta-lactamase Assay, Ratio, Phase 3 (AID 2283596)
How it was run: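 Cells were seeded at 4000/well, rested 5 h at 37C, then dosed with DMSO compound solutions (217-fold dilution) for 16 h. CCF4-AM substrate was loaded for 2 h at room temperature, and the 460/530 nm emission ratio was fitted for gain of signal versus DMSO.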

[5] = TOX21_p53_BLA_p4_viability: Viability Assessment in the Tox21 HCT-116 p53 Agonism Beta-lactamase Assay, Phase 4 (AID 2283597);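 further: hits lower the luminescence signal meaning cytotoxicity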
How it was run: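 Cytotoxicity as reduced cellular ATP (CellTiter-Glo luminescence, 30 min room temperature), measured in the same wells following the CCF4 FRET p53 reading. Human HCT-116 cells received compounds in DMSO (217-fold dilution) for 16 h.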

[6] = biological target: Cellular tumor antigen p53 (Homo sapiens) (UniProt P04637); assay: TOX21_p53_BLA_p4_ratio: Tox21 HCT-116 p53 Agonism Beta-lactamase Assay, Ratio, Phase 4 (AID 2283601)
How it was run: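 Signal is the blue/green (460nm/530nm) ratio of cleaved versus uncleaved CCF4-AM substrate, read after 2 h substrate loading. Cells were HCT116 carrying the p53-responsive beta-lactamase reporter, dosed 16 h at 37C, 5% CO2; CellTiter-Glo measured in parallel.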

[7] = TOX21_p53_BLA_p5_viability: Viability Assessment in the Tox21 HCT-116 p53 Agonism Beta-lactamase Assay, Phase 5 (AID 2283600)
How it was run: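 Viability came from CellTiter-Glo ATP luminescence, read after 30 min at room temperature. Before this, HCT-116 p53-bla cells (4000/well) had 16 hours of compound exposure at 37C, with DMSO stocks diluted 217-fold on transfer.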

[8] = biological target: PGR (gene 5241) (UniProt P06401); assay: TOX21_PR_BLA_Followup_Antagonist_ratio: Tox21 HEK293 Progesterone Receptor (PR) Antagonism Beta-lactamase Follow-Up Assay, Ratio (AID 2283934);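 further: PR-UAS-bla HEK293T cells stimulated with 1 nM R5020 agonist for 16 hr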
Sequence of PGR (gene 5241) (P06401 whole entry, looked up): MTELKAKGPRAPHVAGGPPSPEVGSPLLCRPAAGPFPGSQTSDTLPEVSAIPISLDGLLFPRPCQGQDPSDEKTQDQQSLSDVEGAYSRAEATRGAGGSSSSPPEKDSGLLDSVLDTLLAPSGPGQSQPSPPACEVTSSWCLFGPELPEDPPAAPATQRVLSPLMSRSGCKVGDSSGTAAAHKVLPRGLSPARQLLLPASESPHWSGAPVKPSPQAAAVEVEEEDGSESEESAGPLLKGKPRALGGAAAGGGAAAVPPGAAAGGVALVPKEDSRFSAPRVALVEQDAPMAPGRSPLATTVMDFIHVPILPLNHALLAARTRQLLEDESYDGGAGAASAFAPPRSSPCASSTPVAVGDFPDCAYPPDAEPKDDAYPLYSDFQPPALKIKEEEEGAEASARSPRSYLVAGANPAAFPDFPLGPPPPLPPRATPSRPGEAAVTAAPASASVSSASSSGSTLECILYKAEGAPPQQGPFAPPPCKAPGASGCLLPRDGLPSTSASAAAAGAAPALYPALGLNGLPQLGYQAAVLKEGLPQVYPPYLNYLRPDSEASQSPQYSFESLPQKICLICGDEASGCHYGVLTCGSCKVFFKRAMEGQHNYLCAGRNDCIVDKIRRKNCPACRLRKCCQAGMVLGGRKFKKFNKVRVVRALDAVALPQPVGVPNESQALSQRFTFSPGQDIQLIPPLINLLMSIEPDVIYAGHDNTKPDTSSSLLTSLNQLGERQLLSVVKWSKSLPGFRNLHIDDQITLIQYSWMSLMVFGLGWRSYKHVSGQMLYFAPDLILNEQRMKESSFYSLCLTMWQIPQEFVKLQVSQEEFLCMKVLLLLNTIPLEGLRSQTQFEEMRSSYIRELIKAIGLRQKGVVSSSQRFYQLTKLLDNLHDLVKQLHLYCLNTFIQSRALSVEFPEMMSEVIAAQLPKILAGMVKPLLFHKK
How it was run: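 Cells are plated, rested 6 hr, then dosed with test compound in DMSO and challenged with 1 nM promegestone. After 16 hr incubation, substrate loading for 2 h at room temperature precedes fluorescence reading; viability is measured in the same wells.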

[9] = TOX21_PR_BLA_Followup_Agonist_viability: Viability Assessment in the Tox21 HEK293 Progesterone Receptor (PR) Agonism Beta-lactamase Follow-Up Assay (AID 2283935);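 further: signal loss means lower viability so actives are cytotoxic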
How it was run: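 Cells were plated in medium with 2% charcoal-stripped FBS and rested 6 hr. Compounds in DMSO were then added for 16 hr at 37C, followed by the FRET substrate step and CellTiter-Glo luminescence after 30 min.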

[10] = TOX21_PR_BLA_Followup_Antagonist_viability: Viability Assessment in the Tox21 HEK293 Progesterone Receptor (PR) Antagonism Beta-lactamase Follow-Up Assay (AID 2283936);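 further: cells exposed to compound with R5020 agonist for 16 h; hits lower the luminescence signal meaning cytotoxicity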
How it was run: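 PR-UAS-bla HEK293T cells in medium with 2% charcoal-stripped FBS were treated with compounds plus R5020 for 16 hr at 37C. After the beta-lactamase read, CellTiter-Glo was added to the same wells and luminescence read after 30 min at room temperature.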

[11] = biological target: PGR (gene 5241) (UniProt P06401); assay: TOX21_PR_LUC_Followup_Antagonist: Tox21 HEK293 Progesterone Receptor (PR) Antagonism Luciferase Follow-Up Assay (AID 2283938);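 further: curve fitted upward as signal gain over DMSO baseline despite antagonist label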
How it was run: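 Luminescence from ONE-Glo was measured 30 min after reagent addition, following 16 h exposure of HEK293-PR-A-luc cells (3,000/well, plated 5 h earlier) to DMSO-dissolved compounds at 37C; DMSO served as baseline.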

[12] = TOX21_PR_LUC_Followup_Antagonist_viability: Viability Assessment in the Tox21 HEK293 Progesterone Receptor (PR) Antagonism Luciferase Follow-Up Assay (AID 2283940)
How it was run: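 HEK293-PR-A-luc, 3,000 cells/well; 5 h at 37C/0% CO2; compound pin transfer; 16 h incubation; CellTiter-Glo ATP luminescence, signal loss = cytotoxicity.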

[13] = TOX21_PR_LUC_Followup_Agonist_viability: Viability Assessment in the Tox21 HEK293 Progesterone Receptor (PR) Agonism Luciferase Follow-Up Assay (AID 2283941);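 further: loss of signal means cytotoxicity so actives lower viability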
How it was run: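 Multiplexed viability endpoint of the PR agonist luciferase follow-up: HEK293-PR-A-luc cells treated 16 h at 37C, with viability scored as decrease in CellTiter-Glo ATP signal.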

[14] = CCTE_Harrill_HTTr_Viability_MCF7: CCTE's 6-hour Cell Viability Assessment for the High-Throughput Transcriptomics (HTTr) Platform, in MCF-7 cells cultured in DMEM + 10% fetal bovine serum, Harrill Lab (AID 2284010; active means hit-call score of the fitted dose curve at least 0.9, where 1 is the maximum; inactive means score below 0.9)
How it was run: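 Read-out is propidium iodide gain of signal by high-content imaging, reflecting membrane integrity loss. Measurements are taken 6 h after dosing, eight concentrations per chemical, with DMSO serving as baseline for bidirectional curve fitting.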

[15] = CCTE_Harrill_HTTr_Apoptosis_MCF7: CCTE's 6-hour Apoptosis Assessment for the High-Throughput Transcriptomics (HTTr) Platform, in MCF-7 cells cultured in DMEM + 10% fetal bovine serum, Harrill Lab (AID 2284011; active means hit-call score of the fitted dose curve at least 0.9, where 1 is the maximum; inactive means score below 0.9)
How it was run: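 High-content imaging of CellEvent Caspase 3/7 Green signal follows a six-hour exposure, with eight concentrations per chemical. MCF-7 cells grown in DMEM plus 10% fetal bovine serum; activity fitted in both directions against DMSO.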

[16] = CCTE_Harrill_HTTr_CellCount_MCF7: CCTE's Cell Proliferation Assessment for the High-Throughput Transcriptomics (HTTr) Platform, Harrill Lab (AID 2284012);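 further: cells exposed to compound for six hours; intended direction is loss of nuclei count meaning fewer cells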
How it was run: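 Cell count served as viability reporter: loss of Hoechst-stained nuclei, counted by high content imaging, marks decreased growth or survival. Exposure was 6 h in MCF-7 cells across eight concentrations, with DMSO as baseline.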

Measured: AC50

CN(C)CCc1c[nH]c2ccc(CS(=O)(=O)N3CCCC3)cc12
inactive: [1] | [2] | [3] | [4] | [5] | [6]

CC(=O)OC(C)OC(=O)C(C)c1ccc(-c2ccccc2)c(F)c1 (stereo not drawn)
inactive: [1] | [2] | [3] | [4] | [5] | [7] | [6]

CC1(C)S[C@@H]2[C@H](NC(=O)[C@H](N)c3ccccc3)C(=O)N2[C@H]1C(=O)OCOC(=O)[C@@H]1N2C(=O)C[C@H]2S(=O)(=O)C1(C)C
inactive: [1] | [2] | [3] | [4] | [5] | [7] | [6]

C[C@]12CCC(=O)C=C1CC[C@@H]1[C@@H]2CC[C@@]2(C)[C@H]1CC[C@]2(O)C(=O)CO
not listed: [14] | [15] | [16]
inactive: all other assays above

CC(=O)Oc1ccc(C(=C2CCCCC2)c2ccc(OC(C)=O)cc2)cc1
inactive: [1] | [2] | [3] | [4] | [5] | [6]

N#CCC(=O)O
inactive: [1] | [2] | [3] | [4] | [5] | [7] | [14] | [15] | [16]

CC[C@H](C)[C@H](N)C1=N[C@H](C(=O)N[C@@H](CC(C)C)C(=O)N[C@H](CCC(=O)O)C(=O)N[C@H](C(=O)N[C@H]2CCCCNC(=O)[C@H](CC(N)=O)NC(=O)[C@@H](CC(=O)O)NC(=O)[C@H](Cc3cnc[nH]3)NC(=O)[C@@H](Cc3ccccc3)NC(=O)[C@H]([C@@H](C)CC)NC(=O)[C@@H](CCCN)NC2=O)[C@@H](C)CC)CS1 ({Ileψ(thiazoline)Cys}-L[dE]IK[dOrn]I[dF]H[dD]N; lactam 4-C)
inactive: [1] | [2] | [3] | [4] | [5] | [7] | [6]

NC(=S)N/N=C/c1cccnc1
inactive: [1] | [2] | [3] | [4] | [5] | [6]

O=C(c1ccccc1O)c1ccccc1O
inactive: [1] | [2] | [3] | [4] | [5] | [6]

Nc1cc(-c2ccncc2)c[nH]c1=O
inactive: [1] | [2] | [3] | [4] | [5] | [7] | [6] | [14] | [15]

CN(C1CCCCC1)S(=O)(=O)c1ccccc1N
active: [8] 25.7 µM | [11] 24.2 µM
not listed: [14] | [15] | [16]
inactive: all other assays above

OC(CCN1CCCC1)(c1ccccc1)C1CCCCC1 (stereo not drawn)
inactive: [1] | [2] | [3] | [4] | [5] | [7] | [6]

CC/C=C\C/C=C\C/C=C\C/C=C\C/C=C\CCCC(=O)O
inactive: [1] | [2] | [3] | [4] | [5] | [7] | [6]
